Results filed as inconclusive are left out. Active and inactive are the calls of the source. The calls were made as follows, unless noted: active = hit-call score of the fitted dose curve at least 0.9, where 1 is the maximum; inconclusive = response in the unintended direction; inactive = score below 0.9.
Columns and labels:
[1] = read-out: X-box binding protein 1 (XBP1), XBP1 (gene 7494); experiment: LTEA_HepaRG_XBP1: Life Technologies and Expression Analysis (LTEA) Assay for X-box binding protein 1 (XBP1) using HepaRG (AID 2283540; active = hit-call score of the fitted dose curve at least 0.9, where 1 is the maximum; inactive = score below 0.9); conditions: mRNA level, 48 h; actives raise or lower the signal
In short: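 Transcript levels of XBP1, measured by qRT-PCR and normalised to three housekeeping genes, were fitted bidirectionally relative to 0.5% DMSO controls. Human HepaRG cells received eight-point half-log dilutions from 100 uM for 48 h.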

[2] = LTEA_HepaRG_LDH_cytotoxicity: Cytotoxicity Assessment in the Life Technologies and Expression Analysis (LTEA) Assay (AID 2283563)
In short: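 Cells were thawed and plated for 48 h. Medium was then replaced with serum-free induction medium. Chemicals (8 half-log points, maximum 100 uM, 0.5% DMSO) were added in duplicate for 48 h, after which spent medium was assayed for LDH.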

[3] = ATG_XTT_Cytotoxicity: Cytotoxicity Assessment in the Attagene TRANS-FACTORIAL HepG2 Assay (AID 2283584);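 as to AC50: cells exposed to compound for 24 h before reading; active means loss of viability signal versus DMSO baseline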
In short: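 Cells: human HepG2, transiently transfected with MRTU reporter constructs. Exposure 24 h. Readout: XTT, cell number. Baseline/neg ctrl DMSO; loss-of-signal scored.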

[4] = biological target: Cellular tumor antigen p53 (Homo sapiens) (UniProt P04637); experiment: TOX21_p53_BLA_p2_ratio: Tox21 HCT-116 p53 Agonism Beta-lactamase Assay, Ratio, Phase 2 (AID 2283592)
Sequence of Cellular tumor antigen p53 (Homo sapiens) (P04637 whole entry, looked up): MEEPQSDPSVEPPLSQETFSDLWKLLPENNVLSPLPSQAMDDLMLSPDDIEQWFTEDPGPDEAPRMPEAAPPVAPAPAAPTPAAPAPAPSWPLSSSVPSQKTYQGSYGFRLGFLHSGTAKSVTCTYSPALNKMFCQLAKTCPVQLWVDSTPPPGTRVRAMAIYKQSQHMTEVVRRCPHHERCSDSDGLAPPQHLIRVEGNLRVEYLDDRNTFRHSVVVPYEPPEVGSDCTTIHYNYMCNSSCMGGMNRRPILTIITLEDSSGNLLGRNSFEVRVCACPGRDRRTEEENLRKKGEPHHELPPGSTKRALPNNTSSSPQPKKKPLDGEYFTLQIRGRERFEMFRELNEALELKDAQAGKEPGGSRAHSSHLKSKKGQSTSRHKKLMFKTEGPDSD
In short: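 Plated HCT116 p53-bla cells (4000/well) received compound after 5 h, then 16 h at 37C/5% CO2. CCF4-AM added, 2 h RT. Ratio of 460 to 530 nm emission taken as the p53 reporter signal.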

[5] = biological target: Cellular tumor antigen p53 (Homo sapiens) (UniProt P04637); experiment: TOX21_p53_BLA_p3_ratio: Tox21 HCT-116 p53 Agonism Beta-lactamase Assay, Ratio, Phase 3 (AID 2283596)
In short: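 Cells were seeded at 4000/well, rested 5 h at 37C, then dosed with DMSO compound solutions (217-fold dilution) for 16 h. CCF4-AM substrate was loaded for 2 h at room temperature, and the 460/530 nm emission ratio was fitted for gain of signal versus DMSO.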

[6] = TOX21_p53_BLA_p4_viability: Viability Assessment in the Tox21 HCT-116 p53 Agonism Beta-lactamase Assay, Phase 4 (AID 2283597);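 also: hits lower the luminescence signal meaning cytotoxicity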
In short: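 Readout: ATP luminescence (CellTiter-Glo), measured 30 min after reagent addition at RT. The reagent followed a 2 h CCF4-AM incubation, and the cells had been exposed to compound for 16 h at 37C.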

[7] = biological target: Cellular tumor antigen p53 (Homo sapiens) (UniProt P04637); experiment: TOX21_p53_BLA_p5_ratio: Tox21 HCT-116 p53 Agonism Beta-lactamase Assay, Ratio, Phase 5 (AID 2283599)
In short: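 Beta-lactamase reporter ratio (blue 460 nm over green 530 nm, 405 nm excitation) after 2 h CCF4-AM loading, in HCT-116 cells exposed 16 h at 37 C to compounds pinned at 217-fold dilution. Increases relative to DMSO baseline scored.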

[8] = TOX21_p53_BLA_p5_viability: Viability Assessment in the Tox21 HCT-116 p53 Agonism Beta-lactamase Assay, Phase 5 (AID 2283600)
In short: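 Workflow: seed 4000 cells per well, wait 5 h, add compounds (DMSO, 217-fold dilution), incubate 16 h, load CCF4-AM 2 h, add CellTiter-Glo, read luminescence after 30 min.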

[9] = biological target: Cellular tumor antigen p53 (Homo sapiens) (UniProt P04637); experiment: TOX21_p53_BLA_p4_ratio: Tox21 HCT-116 p53 Agonism Beta-lactamase Assay, Ratio, Phase 4 (AID 2283601)
In short: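 Signal is the blue/green (460nm/530nm) ratio of cleaved versus uncleaved CCF4-AM substrate, read after 2 h substrate loading. Cells were HCT116 carrying the p53-responsive beta-lactamase reporter, dosed 16 h at 37C, 5% CO2; CellTiter-Glo measured in parallel.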

[10] = Tanguay_ZF_120hpf_MORT_legacy: (Legacy) Oregon State University Tanguay Lab 120 Hour Post-fertilization zebrafish Assay for Mortality (AID 2283633);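 as to AC50: fitted as increase in binary mortality versus DMSO negative control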
In short: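 5D WT zebrafish, chorion removed 4 hpf; 1 embryo/well from 6 hpf; static exposure to 120 hpf, 28C, dark, sealed. Final DMSO 0.64%. Readout: binary mortality, brightfield, 24 + 120 hpf; DMSO as negative control.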

[11] = Tanguay_ZF_120hpf_AXIS_legacy: (Legacy) Oregon State University Tanguay Lab 120 Hour Post-fertilization zebrafish Assay for Body Axis Malformation (AID 2283635);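 as to AC50: potency for an increased fraction of larvae scored with body axis malformation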
In short: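 Chorion is removed with pronase at 4 hpf, then single 6 hpf embryos are dosed (final DMSO 0.64%) and held statically at 28C in sealed, foil-covered plates. At 120 hpf body axis malformation is recorded as present or absent.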

[12] = Tanguay_ZF_120hpf_SNOU_legacy: (Legacy) Oregon State University Tanguay Lab 120 Hour Post-fertilization zebrafish Assay for Snout Malformation (AID 2283637)
In short: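 Binary snout-malformation call at 120 hpf in wild-type 5D embryos, chorion removed by pronase, under static exposure from 6 hpf at 28C (0.64% DMSO). Embryos dying by 24 or 120 hpf excluded.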

[13] = Tanguay_ZF_120hpf_JAW_legacy: (Legacy) Oregon State University Tanguay Lab 120 Hour Post-fertilization zebrafish Assay for Jaw Malformation (AID 2283638)
In short: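 Steps: dechorionate 4 hpf embryos (pronase); plate 1/well at 6 hpf; add test chemical, 0.64% DMSO final; seal, cover, hold at 28C statically to 120 hpf; score jaw defect presence/absence microscopically. Dead embryos not scored.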

[14] = Tanguay_ZF_120hpf_OTIC_legacy: (Legacy) Oregon State University Tanguay Lab 120 Hour Post-fertilization zebrafish Assay for Otic Vesicle Malformation (AID 2283639)
In short: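 Statically exposed wild-type 5D zebrafish embryos, kept sealed and dark at 28C through 120 hours post fertilization, were examined by brightfield microscopy for otic vesicle defects. Responses were recorded as present or absent and analysed relative to DMSO.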

[15] = Tanguay_ZF_120hpf_PE_legacy: (Legacy) Oregon State University Tanguay Lab 120 Hour Post-fertilization zebrafish Assay for Pericardial Edema (AID 2283640)
In short: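 Embryos from wild-type 5D adults were staged, then dosed in 0.64% DMSO. They were kept sealed in the dark at 28C until 120 hpf. Pericardial edema was then recorded as present or absent.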

[16] = read-out: UDP glucuronosyltransferase (UGT1A6), UGT1A6 (gene 54578); experiment: LTEA_HepaRG_UGT1A6: Life Technologies and Expression Analysis (LTEA) Assay for UDP glucuronosyltransferase (UGT1A6) using HepaRG (AID 2283539; active = hit-call score of the fitted dose curve at least 0.9, where 1 is the maximum; inactive = score below 0.9); conditions: mRNA level, 48 h; actives raise or lower the signal
In short: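 HepaRG, 48 h post-plating switch to serum-free induction medium; chemical 48 h, 100 uM top, half-log x8, duplicate, 0.5% DMSO. Phenobarbital 1mM induction control. UGT1A6 mRNA by TaqMan qRT-PCR; gain/loss fit vs DMSO.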

[17] = TOX21_p53_BLA_p3_viability: Viability Assessment in the Tox21 HCT-116 p53 Agonism Beta-lactamase Assay, Phase 3 (AID 2283593);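 also: cells exposed to compound for 16 h before reading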
In short: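 Cellular ATP was quantified by CellTiter-Glo luminescence, read after 30 min at room temperature. Beforehand, HCT116 cells (4000/well) received compound 5 h post-seeding, 217-fold diluted from DMSO, then incubated 16 h at 37C.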

[18] = Tanguay_ZF_120hpf_YSE_legacy: (Legacy) Oregon State University Tanguay Lab 120 Hour Post-fertilization zebrafish Assay for Yolk Sac Edema (AID 2283634)
In short: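 Dechorionate (pronase, 4 hpf) → place one 6 hpf embryo per well → static compound exposure, sealed and foil-covered, 28C, to 120 hpf → record yolk sac edema as present or absent. Final DMSO 0.64%.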

[19] = Tanguay_ZF_120hpf_EYE_legacy: (Legacy) Oregon State University Tanguay Lab 120 Hour Post-fertilization zebrafish Assay for Eye Malformation (AID 2283636);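 also: binary presence or absence of eye malformation scored by brightfield in 120 hpf larvae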
In short: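 Binary brightfield scoring of eye defects at 120 hpf after static exposure from 6 hpf of single pronase-dechorionated wild-type embryos (28C, 0.64% DMSO). Non-mortality endpoints omitted where embryos died; fit vs DMSO.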

[20] = TOX21_p53_BLA_p2_viability: Viability Assessment in the Tox21 HCT-116 p53 Agonism Beta-lactamase Assay, Phase 2 (AID 2283591);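 also: compound exposure lasted 16 h at 37 °C; actives lower the ATP signal meaning cytotoxicity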
In short: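 Cytotoxicity readout: CellTiter-Glo ATP luminescence, 30 min at room temperature, after the beta-lactamase read. Cells were HCT116 exposed 16 h at 37C to compounds pin-transferred at 217-fold dilution from DMSO stocks.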

For CC(C)c1cccc(C(C)C)c1N1C(=O)c2ccc(O)cc2C1=O, the outcome [1] was “inactive”, the outcome [2] was “inactive” and the outcome [3] was “inactive”. The AC50 [4] was 1.77 µM (active), the outcome [5] was “inactive” and the AC50 [6] was 68.4 µM (active). For the same compound, the AC50 [7] was 2.05 µM (active), the AC50 [8] was 79 µM (active) and the AC50 [9] was 69.5 µM (active). For the same compound, the AC50 [10] was 26.9 µM (active), the outcome [11] was “inactive” and the outcome [12] was “inactive”. For the same compound, the outcome [13] was “inactive”, the outcome [14] was “inactive” and the outcome [15] was “inactive”.
With CNCc1ccc(NC(=O)c2c[nH]c3c2C(=O)CCC3)cc1 the outcome [16] was “inactive”, the outcome [1] was “inactive” and the outcome [4] was “inactive”. For the same compound, the outcome [17] was “inactive”, the outcome [6] was “inactive” and the outcome [9] was “inactive”. The outcome [10] was “inactive”, the outcome [18] was “inactive” and the outcome [11] was “inactive”. The outcome [19] was “inactive”, the outcome [12] was “inactive” and the outcome [13] was “inactive”. For the same compound, the outcome [14] was “inactive” and the outcome [15] was “inactive”.
With O=C(O)c1cccc(N(Cc2cccnc2)c2ccc(OC(F)F)c(OC(F)F)c2)c1 the outcome [16] was “inactive”, the outcome [1] was “inactive” and the outcome [3] was “inactive”. For the same compound, the outcome [20] was “inactive”, the outcome [4] was “inactive” and the outcome [6] was “inactive”. For the same compound, the outcome [7] was “inactive”, the outcome [9] was “inactive” and the outcome [10] was “inactive”. The outcome [11] was “inactive”, the outcome [19] was “inactive” and the outcome [12] was “inactive”. For the same compound, the outcome [13] was “inactive”, the outcome [14] was “inactive” and the outcome [15] was “inactive”.
For CC(C)=CCC/C(C)=C/CO, the outcome [16] was “inactive”, the outcome [1] was “inactive” and the outcome [4] was “inactive”. The outcome [6] was “inactive”, the outcome [7] was “inactive” and the outcome [8] was “inactive”. For the same compound, the outcome [9] was “inactive”, the outcome [10] was “inactive” and the AC50 [11] was 23.6 µM (active). The outcome [19] was “inactive”, the outcome [12] was “inactive” and the outcome [13] was “inactive”. The outcome [14] was “inactive” and the outcome [15] was “inactive”.
In the case of CC(C)=CCCC(C)CCO (stereo unspecified), the outcome [1] is reported as “inactive”, the outcome [2] is reported as “inactive” and the outcome [3] is reported as “inactive”. For the same compound, the outcome [4] was “inactive”, the outcome [17] was “inactive” and the outcome [6] was “inactive”. For the same compound, the outcome [7] was “inactive”, the outcome [8] was “inactive” and the outcome [10] was “inactive”. For the same compound, the outcome [18] was “inactive”, the outcome [11] was “inactive” and the outcome [19] was “inactive”. For the same compound, the outcome [12] was “inactive”, the outcome [14] was “inactive” and the outcome [15] was “inactive”.
For O=C(CCCCCCCCc1cccnc1)N1CCC(C=C(c2ccccc2)c2ccccc2)CC1, the AC50 [16] was 33.6 µM (active), the AC50 [1] was 30.9 µM (active) and the AC50 [3] was 33.8 µM (active). The outcome [4] was “inactive”, the AC50 [17] was 28.2 µM (active) and the AC50 [5] was 43.2 µM (active). For the same compound, the outcome [6] was “inactive”, the outcome [7] was “inactive” and the AC50 [8] was 13.9 µM (active). For the same compound, the outcome [9] was “inactive”, the outcome [10] was “inactive” and the outcome [11] was “inactive”. The outcome [19] was “inactive”, the outcome [12] was “inactive” and the outcome [13] was “inactive”. The outcome [14] was “inactive” and the outcome [15] was “inactive”.
For CC(C)(O)c1coc(S(=O)(=O)NC(=O)Nc2c3c(cc4c2CCC4)CCC3)c1, the outcome [16] was “inactive”, the outcome [1] was “inactive” and the outcome [20] was “inactive”. The outcome [4] was “inactive”, the outcome [5] was “inactive” and the outcome [6] was “inactive”. The outcome [7] was “inactive”, the outcome [8] was “inactive” and the outcome [9] was “inactive”. The outcome [10] was “inactive”, the outcome [11] was “inactive” and the outcome [19] was “inactive”. For the same compound, the outcome [12] was “inactive”, the outcome [13] was “inactive” and the outcome [14] was “inactive”. For the same compound, the outcome [15] was “inactive”.
